Several values for one entry are separate records, joined by “and”; a condition that tells them apart may be missing. Equal entries are not always repeated. Results filed as inconclusive are left out. Activity calls are given as the source filed them.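 Rule for the calls, unless noted: active = thallium flux through the channel raised or lowered by more than 3 SD from vehicle-only wells, actives on both sides; inactive = the rest.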
Key:
[1] = Cy5 fluorescence interference with SSB-bound oligo, artefact control for HCV NS3 helicase inhibitor project, biochemical, NIH Clinical Collection, E. coli SSB (AID 743268; call rule not given here)
[2] = system: Hepatitis C virus NS3 helicase; assay: HCV NS3 helicase inhibitors, primary screen, biochemical, fluorescence polarization, NIH Clinical Collection (AID 743270; call rule not given here); conditions: NS3 helicase binding to Cy5-dT15 DNA, stronger effect = higher value, concentration not given here
[3] = modulation of C. elegans fzo-1 (AID 1259413; call rule not given here;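 note: fzo-1 mutant C. elegans worms in liquid wells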); conditions: C. elegans fzo-1 modulator screen, mean read-out; stronger effect = higher value
[4] = growth inhibition of DIPG glioma cells, dose response, cell-based, JHH-DIPG-1, MIPE4.0, CellTiter-Glo, qHTS (AID 1347062; cut-off not given, nearly all actives have AC50 up to about 27 µM); conditions: JHH-DIPG-1 viability, CellTiter-Glo ATP luminescence
[5] = JHH-DIPG-1 glioma cell viability, MIPE5.0 library, CellTiter-Glo luminescence, qHTS (AID 1347067; cut-off not given, nearly all actives have AC50 up to about 26 µM;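 note: cells exposed to compound for 48 hours before readout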); conditions: JHH-DIPG-1 glioma viability, CellTiter-Glo ATP luminescence
[6] = SU-DIPG-XXV glioma cell viability, MIPE5.0 library, qHTS (AID 1347068; cut-off not given, nearly all actives have IC50 up to about 30 µM)
[7] = HTB85 osteosarcoma cell growth inhibition, synergistic combos for chromothripsis tumors, BGB or cisplatin IC20 combos (AID 1671453; in the data active = inhibition above about 80%;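 note: cells exposed for 96 hours before readout; 0% = vehicle DMSO and 100% = high DMSO killing control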); conditions: HTB85 osteosarcoma cells, drug combinations, stronger effect = higher value
[8] = MDA-MB-436 breast carcinoma cell growth inhibition, synergistic combos for chromothripsis tumors, BGB or cisplatin combos (AID 1671458; call rule not given here;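 note: cells exposed for 96 hours; 0% = vehicle DMSO and 100% = killing by high DMSO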); conditions: MDA-MB-436 breast carcinoma growth inhibition, drug combinations, stronger effect = higher value
[9] = growth inhibition of BT084 medulloblastoma cells, cell-based, ICGC_MB145, cisplatin and BGB IC40 combos (AID 1671461; in the data active = inhibition above about 80%;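 note: cells exposed to drugs for 96 hours; 0% = vehicle DMSO and 100% = high DMSO full killing control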); conditions: drug combinations, stronger effect = higher value
[10] = growth inhibition of RCMB18 medulloblastoma cells, cell-based, cisplatin and BGB IC40 combos (AID 1671462; in the data active = inhibition above about 80%;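 note: cells exposed to compound for four days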); conditions: stronger effect = higher value
[11] = growth inhibition of CRL1545 osteosarcoma cells, cell-based, cisplatin and BGB IC20 combos (AID 1671464; in the data active = inhibition above about 80%;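 note: cells exposed to compound for 96 hours before readout; 0% = vehicle DMSO and 100% = high DMSO killing control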); conditions: stronger effect = higher value
[12] = system: F380Y; assay: modulators of BK channel variants, profiling panel, selectivity assay, cell-based, U2OS BacMam, thallium flux, beta subunits (AID 1259406); conditions: at 30 µM;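 note: initial slope of Thallos dye fluorescence rise after thallium is added; log ratio against the mean of 0.3% DMSO vehicle wells on the same plate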
[13] = system: F380Y/beta1; assay: as above; conditions: at 30 µM
[14] = system: F380Y/beta2Delta; assay: as above; conditions: at 30 µM
[15] = system: F380Y/beta4; assay: as above; conditions: at 30 µM
[16] = system: R275C; assay: as above; conditions: at 30 µM
[17] = system: R275C/beta1; assay: as above; conditions: at 30 µM
[18] = system: R275C/beta2Delta; assay: as above; conditions: at 30 µM
[19] = system: R275C/beta4; assay: as above; conditions: at 30 µM
[20] = system: R275C/Slo1WT/beta2; assay: as above; conditions: at 30 µM

O=P1(N(CCCl)CCCl)NCCCO1 (stereo not given)
-11.8% and -7.83%: inhibition ([8]; measured here: BGB combination, at 5 µM)
-39% and 8.55%: inhibition ([10]; cisplatin combo, at 5 µM)
inactive: fluorescence ratio [1] 1.07 | inhibition [2] -4.09% | mean signal [3] 262 | outcome [4] | outcome [5] | outcome [6] | inhibition ([7]; at 0.5 µM) -15.6% and -16.2% | inhibition ([8]; at 0.5 µM) -6.84% and -18.8% | inhibition ([9]; at 0.5 µM) -9.95% and -11.7% | inhibition ([10]; at 0.5 µM) -4.96% and -6.79% | inhibition ([11]; at 0.5 µM) -20.8% and -21.4% | log fold change Tl+ flux [12] -0.0772 | log fold change Tl+ flux [13] -0.00569 | log fold change Tl+ flux [14] -0.037 | log fold change Tl+ flux [15] -0.0197 | log fold change Tl+ flux [16] -0.0233 | log fold change Tl+ flux [17] 0.00892 | log fold change Tl+ flux [18] -0.0421 | log fold change Tl+ flux [19] 0.0832 | log fold change Tl+ flux [20] 0.011
-20.8% and 7.02%: inhibition ([10]; measured here: combination with cisplatin, at 0.5 µM)
-9.56% and -21.4%: inhibition ([9]; single agent, at 5 µM)
0.113% and -3.32%: inhibition ([7]; single agent, at 5 µM)
-6.86% and -4.77%: inhibition ([10]; single agent, at 5 µM)
-36.8% and -12%: inhibition ([9]; cisplatin combination, at 0.5 µM)
-25% and -2.49%: inhibition ([11]; single agent, at 0.05 µM)
-39.9% and -19.6%: inhibition ([7]; measured here: with cisplatin IC20, at 5 µM)
-17.1% and -31%: inhibition ([7]; measured here: with BGB IC20, at 0.5 µM)
-9.3% and -18.7%: inhibition ([7]; measured here: with BGB IC20, at 5 µM)
-1.57% and -57.3%: inhibition ([9]; cisplatin combination, at 5 µM)
-33.7% and 3.63%: inhibition ([11]; measured here: with BGB IC20 combination, at 0.5 µM)
-16.2% and -34%: inhibition ([11]; measured here: with cisplatin IC20 combination, at 0.5 µM)
-12.6% and 10%: inhibition ([10]; measured here: BGB IC40 combination, at 0.05 µM)
-19.2% and 1.38%: inhibition ([9]; measured here: BGB IC40 combination 0.05 uM, at 0.05 µM)
-4.29% and -16.7%: inhibition ([8]; measured here: BGB combination, at 0.5 µM)
-42.1% and -18.1%: inhibition ([8]; measured here: cisplatin combination, at 5 µM)
10.9% and -41%: inhibition ([11]; single agent, at 5 µM)
-1.92% and -34.6%: inhibition ([8]; measured here: cisplatin combination, at 0.5 µM)
-29.3% and -21%: inhibition ([7]; measured here: with cisplatin IC20, at 0.5 µM)

CN(C)[C@@H]1C(=O)C(C(N)=O)=C(O)[C@@]2(O)C(=O)C3=C(O)c4c(O)cccc4[C@@](C)(O)[C@H]3C[C@@H]12
inactive: mean signal [3] 244 | outcome [4] | outcome [5] | outcome [6]

CN(C)[C@@H]1C(=O)C(C(N)=O)=C(O)[C@@]2(O)C(=O)C3=C(O)c4c(O)cccc4[C@@](C)(O)[C@H]3[C@H](O)[C@@H]12
inactive: fluorescence ratio [1] 1.03 | inhibition [2] -4.09% | mean signal [3] 260 | outcome [4] | outcome [5] | outcome [6] | log fold change Tl+ flux [12] 0.018 | log fold change Tl+ flux [13] 0.0522 | log fold change Tl+ flux [14] -0.0529 | log fold change Tl+ flux [15] -0.0391 | log fold change Tl+ flux [16] -0.057 | log fold change Tl+ flux [17] 0.0468 | log fold change Tl+ flux [18] -0.0649 | log fold change Tl+ flux [19] 0.0299 | log fold change Tl+ flux [20] -0.0058

C=C(C)[C@H]1Cc2c(ccc3c2O[C@@H]2COc4cc(OC)c(OC)cc4[C@@H]2C3=O)O1
active: AC50 [5] 1.48 µM

CC(NC(C)(C)C)C(=O)c1cccc(Cl)c1 (stereo not given)
inactive: fluorescence ratio [1] 1.04 and 1.06 | inhibition [2] -3.56% and 3.56% | mean signal [3] 264 | outcome [4] | outcome [5] | outcome [6] | log fold change Tl+ flux [12] 0.0198 and -0.0218 | log fold change Tl+ flux [13] -0.0211 and 0.0228 | log fold change Tl+ flux [14] -0.0525 and 0.0137 | log fold change Tl+ flux [15] -0.0339 and 0.00749 | log fold change Tl+ flux [16] -0.059 and 0.00561 | log fold change Tl+ flux [17] -0.0389 and 0.036 | log fold change Tl+ flux [18] -0.014 and 0.0171 | log fold change Tl+ flux [19] -0.00901 and 0.0176 | log fold change Tl+ flux [20] -0.0516 and 0.0164

Clc1ccc(COC(Cn2ccnc2)c2ccc(Cl)cc2Cl)cc1 (stereo not given)
active: log fold change Tl+ flux [14] -0.182 | log fold change Tl+ flux [15] -0.321 | log fold change Tl+ flux [19] 0.279
inactive: fluorescence ratio [1] 1.02 | inhibition [2] 3.18% | mean signal [3] 173 | log fold change Tl+ flux [12] -0.0888 | log fold change Tl+ flux [13] -0.0732 | log fold change Tl+ flux [16] -0.00134 | log fold change Tl+ flux [17] 0.0779 | log fold change Tl+ flux [18] 0.0329 | log fold change Tl+ flux [20] -0.0527

O=C(O)c1nn(Cc2ccc(Cl)cc2Cl)c2ccccc12
inactive: outcome [5] | outcome [6]
